Measured values from PubChem BioAssay (NCATS).
Values joined by “and” are separate entries in the source; they are usually repeats but may differ in a detail not shown here. Equal entries are not always repeated. Inconclusive results are not listed. Values without a mark were called inactive. Active and inactive are the calls of the source. The call rests on the fitted dose curve; in most records, active means well fitted inhibition curve with a large enough effect; inconclusive means small, poorly fitted or top-dose-only effect; inactive means flat fitted curve, though single readings scatter.
On the % scale 0 is the no-effect control and ±100 the full control effect; potency means the concentration at half of the fitted maximal effect.

The compounds below were run on KB-3-1 (assay: Cytotoxic Profiling of Annotated Libraries Using Quantitative High-Throughput Screening (AID 1296008; further: nearly all actives have a fitted effect of over 60% in size)). Settings: Five cell lines viability, CellTiter-Glo ATP luminescence, 48-72 h; max response: stronger effect = lower value.
Text: Cell-based phenotypic screening is a commonly used approach to discover biological pathways, novel drug targets, chemical probes and high-quality hit-to-lead molecules. Many hits identified from high-throughput screening campaign are ruled out through a series of follow-up potency, selectivity/specificity, and cytotoxicity assays. Prioritization of molecules with little or no cytotoxicity for a more in-depth downstream evaluation influence the future direction of projects, so cytotoxicity profiling of the screening libraries at early stage is essential for increasing the likelihood of candidate success. […] For the annotated library, we also examined the primary targets and mechanistic pathways regularly associated with cell death. To our knowledge, this is the first study to use high-throughput screening to profile large libraries for cytotoxicity assessment in both normal and cancer cell lines. In summary, the results generated here constitutes a valuable resource for the scientific community and provides insight on identifying cytotoxic compounds with particular mechanisms of action, and prioritizing compounds with suitable cytotoxicity profile for further evaluation.
A pintool (Kalypsys) was used to transfer 23 nL of compound solution to the 1536-well assay plates. After 48 or 72 hr incubation at 37 degree Celsius, 5% CO2 and 95% humidity, 2.5 uL of CellTiter-Glo (Promega) was dispensed into each well using a dispenser (Aspect Automation, St. Paul, MN) with solenoid valves (Lee Valves, Westbrook CT). Plates were left at room temperature for 10 min before imaging the ATP-coupled luminescence using a ViewLux microplate imager (PerkinElmer, Waltham, MA).
O=C(CCN1CCN(CCO)CC1)N1c2ccccc2Sc2ccc(C(F)(F)F)cc21 showed a max response of -4.21%.
With CC(=O)O[C@H]1C[C@@]2(C)[C@@H](C[C@@H](O)[C@H]3[C@@]4(C)CC[C@@H](O)[C@@H](C)[C@@H]4CC[C@@]32C)/C1=C(\CCC=C(C)C)C(=O)O the max response was -11.2% and the outcome was “inactive”.
C=CC(N)CCC(=O)O (stereo not given) gave a max response of 3.37%.
O=C(OCc1ccccc1)c1ccccc1 was tested, and the max response was 3.34%.
CCCCN(CC)c1nc(C)nc2c1c(C)cn2-c1c(C)cc(C)cc1C showed a max response of -14.3%.
CC(=O)[C@]1(O)Cc2c(O)c3c(c(O)c2[C@@H](O[C@H]2C[C@H](N)[C@H](O)[C@H](C)O2)C1)C(=O)c1c(O)cccc1C3=O was tested, and the Potency was 4.61 µM (active) and 5.17 µM (active).
For C=C(Nc1ccc(OCC)cc1)Nc1ccc(OCC)cc1, the max response was -11.3% and -9.03%.
Compound c1ccc(CCNc2nc(-c3ccccc3)cs2)cc1 has a max response of -17.2%.
In the case of O=C(O)COc1ccc(C(=O)c2cccs2)c(Cl)c1Cl, the max response is reported as -1.65% and 4.87%.
CN1[C@@H]2CC[C@H]1CC(OC(c1ccccc1)c1ccccc1)C2 (stereo not given in full) was tested, and the max response was -4.67% and 6.16% and -6.04% and the outcome was “inactive”.
With COc1cc(/C=C/C(=O)N2CCN(CC(=O)N3CCCC3)CC2)cc(OC)c1OC the max response was 5.58% and the outcome was “inactive”.
O=C(/C=C/c1ccccc1)NCCO gave a max response of 9.29%.
N=c1ccn2c(n1)O[C@H]1[C@H](O)[C@@H](CO)O[C@H]12 gave a max response of 33.6%.
COc1ccc(/C=C/C(=O)Nc2ccccc2C(=O)O)cc1OC was tested, and the max response was -5.53% and 8.2%.
CN(C)c1ccc(N=NS(=O)(=O)O)cc1 showed a max response of -10.4%.
Cc1c(C(=O)O)c(O)cc2c1C(=O)c1c(O)c([C@@H]3O[C@H](CO)[C@@H](O)[C@H](O)[C@H]3O)c(O)c(O)c1C2=O gave a max response of -19.3%.
With NS(=O)(=O)c1ccc(-n2nc(C(F)(F)F)cc2-c2ccc(Cl)cc2)cc1 the max response was -3.63%.
CC[C@H]1OC(=O)[C@H](C)[C@@H](O[C@H]2C[C@@](C)(OC)[C@@H](O)[C@H](C)O2)[C@H](C)[C@@H](O[C@@H]2O[C@H](C)C[C@H](N(C)C)[C@H]2O)[C@](C)(O)C[C@@H](C)C(=O)[C@H](C)[C@@H](O)[C@]1(C)O was tested, and the max response was 12% and -5.16%.
COc1ccc(-c2cc(=S)ss2)cc1 was tested, and the max response was 24%.
Work on Cc1ccc(O)c(-n2nc3ccccc3n2)c1 yielded a max response of -10.3%.
In the case of CN1[C@@H]2CC[C@H]1CC(OC(=O)C(CO)c1ccccc1)C2 (stereo not given in full), the max response is reported as -5.74% and -6.73% and 8.38%.
For CC[C@H]1OC(=O)[C@H](C)C(=O)[C@H](C)[C@@H](O[C@@H]2O[C@H](C)C[C@H](N(C)C)[C@H]2O)[C@](C)(OC)C[C@@H](C)C(=O)[C@H](C)[C@H]2N(CCCCn3cnc(-c4cccnc4)c3)C(=O)O[C@]12C, the max response was 6.09% and 49.1%.
With COc1cc(/C=C/C(=O)CC(=O)/C=C/c2ccc(O)c(OC)c2)ccc1O the max response was 44.3%.
For COc1cc2c3cc1Oc1cc(ccc1O)C[C@@H]1c4c(cc(OC)c(O)c4Oc4ccc(cc4)C[C@@H]3N(C)CC2)CC[N+]1(C)C, the max response was -2.77%.
In the case of COc1cc(NC(C)CCCN)c2ncccc2c1 (stereo not given), the max response is reported as 20.7%.
In the case of CO[C@@]1(NC(=O)Cc2cccs2)C(=O)N2C(C(=O)O)=C(COC(N)=O)CS[C@@H]21, the max response is reported as -24.9% and -6.96%.
With CN1CC(=O)N/C1=N/C(=O)Nc1cccc(Cl)c1 the max response was 1.15% and -4.39%.
In the case of Cc1nc2ccccc2n1Cc1ccc(Cl)cc1, the max response is reported as -8.87%.
With CC(=O)c1ccc(OCC(=O)N2CCCCC2)cc1 the outcome was “inactive”.
CC(N)C(=O)OC(C)(C)Cc1ccc(Cl)cc1 (stereo not given) showed a max response of 3.19%.
C/C(=N\O)c1ccc(OCC(=O)N2CCCCC2)cc1 was tested, and the outcome was “inactive”.
With CC1(C)S[C@@H]2[C@H](NC(=O)[C@H](NC(=O)N3CCN(S(C)(=O)=O)C3=O)c3ccccc3)C(=O)N2[C@H]1C(=O)O the max response was 1.37% and the outcome was “inactive”.
With Nc1ccc(C(=O)O)c(O)c1 the max response was -11.5%.
For C=CCN1C(=O)C(CC(C)C)NC1=S (stereo not given), the max response was 11.7% and 6.26%.
For CN(C)c1ccc(C(=C2C=CC(=[N+](C)C)C=C2)c2ccccc2)cc1, the max response was -1.13%.
In the case of CCOC(=O)c1ccccc1O, the max response is reported as -11.3% and -16.2%.
